For assay [1], the system named is Wnt5a (protein binding on small-molecule microarray). Briefly: small molecules binding Wnt5a protein – biophysical, small-molecule microarray, 635/667 nm fluorescence, primary screen (AID 1142).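 Further: fluorescence read at 667 nm with signal to noise per printed feature.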 The conditions noted are these: 635 nm fluorescence, higher = more signal.
Assay [2] in a line: ATP-based viability of Huh7 replicon cells – cell-based, CellTiter-Glo luminescence, basal, 48 h, cytotoxicity control for HCV replication inhibitor project, primary screen (AID 1143).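 Further: Huh7 hepatoma cells carrying a hepatitis C replication reporter with no stimulus; test concentration not given here.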 To be noted: higher = more signal, called active from +8 up or from −8 down. In general terms: A replicon is a self-replicating genome or part of one, used to study replication in cells.
Assay [3] in a line: Pseudomonas biofilm growth suppression – PAO1 strain, BacTiter-Glo luminescence, LB-PBS, primary screen (AID 1144). The conditions noted are these: P. aeruginosa PAO1 biofilm, 12 h, higher = more signal.
Assay [4] is described as follows: basal CRE-LacZ reporter activity in PC12 – cell-based, unstimulated, primary screen (AID 1145). The conditions noted are these: no forskolin, luminescence, 4.5 h, higher = more signal, called active from +8 up or from −8 down.
Assay [5] is described as follows: forskolin-driven CRE-LacZ activity in PC12 – cell-based, CRE-LacZ reporter, forskolin-stimulated, primary screen (AID 1146).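 Further: PC12 cells with 6xCRE LacZ reporter stimulated by forskolin 10 µM; beta-galactosidase reporter signal reflecting CREB driven transcription.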 To be noted: luminescence, 4.5 h, higher = more signal, called active from +8 up or from −8 down.
For assay [6], the target named is Streptavidin (Streptomyces avidinii) (UniProt P22629). Briefly: compounds binding control protein streptavidin – biophysical, small-molecule microarray, 635/667 nm fluorescence, artefact control for SMM compound annotation, primary screen (AID 1147).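 Further: signal reflects streptavidin binding to arrayed compounds as a control protein.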 The conditions noted are these: higher = more signal.
Sequence of Streptavidin (Streptomyces avidinii) (P22629 whole entry, looked up): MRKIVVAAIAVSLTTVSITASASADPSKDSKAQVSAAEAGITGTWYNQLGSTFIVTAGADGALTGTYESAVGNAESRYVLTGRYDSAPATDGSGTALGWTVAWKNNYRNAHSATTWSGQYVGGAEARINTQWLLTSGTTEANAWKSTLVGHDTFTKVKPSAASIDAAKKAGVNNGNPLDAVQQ
The nature of assay [7]: probe aInhba binding on compound microarray – biochemical, small-molecule microarray, 635/667 nm fluorescence, primary screen (AID 1148).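 Further: score merges 667nm spot fluorescence with signal-to-noise for antibody binding to printed compounds.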 The conditions noted are these: higher = more signal.
Assay [8] deals with Torsin-1A (Homo sapiens) (UniProt O14656). As to the kind of experiment: TOR1A wild-type binding on microarray – cell lysate, small-molecule microarray, lysate, 635/667 nm, primary screen (AID 1149). The conditions noted are these: COS7 hTOR1A-WT lysate, 635 nm fluorescence, higher = more signal.
Sequence of Torsin-1A (Homo sapiens) (O14656 whole entry, looked up): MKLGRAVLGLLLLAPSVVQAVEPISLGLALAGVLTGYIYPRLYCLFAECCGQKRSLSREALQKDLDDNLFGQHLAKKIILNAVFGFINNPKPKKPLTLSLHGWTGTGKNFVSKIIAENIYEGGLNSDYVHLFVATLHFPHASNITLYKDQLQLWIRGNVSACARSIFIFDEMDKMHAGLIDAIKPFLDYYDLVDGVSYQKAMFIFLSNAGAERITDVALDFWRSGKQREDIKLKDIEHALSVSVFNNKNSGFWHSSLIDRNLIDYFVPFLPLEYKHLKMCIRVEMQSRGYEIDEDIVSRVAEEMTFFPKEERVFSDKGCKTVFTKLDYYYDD
Assay [9] shares this target. As to the kind of experiment: torsin A mutant lysate binding on microarrays – cell lysate, small-molecule microarray, COS7 lysate, 635/667 nm fluorescence, primary screen (AID 1150).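 Further: score pools 667 nm emission and signal to noise measuring lysate protein binding.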 To be noted: COS7 hTOR1A mutant lysate, 635 nm fluorescence, higher = more signal.
Assay [10] concerns Sonic hedgehog protein (Shh). As to the kind of experiment: Sonic hedgehog microarray binding compounds – biochemical, small-molecule microarray, 635/667 nm fluorescence, primary screen (AID 1151).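 Further: Shh protein binding to compounds spotted on small-molecule microarray slides; score combines spot fluorescence intensity with signal-to-noise across triplicate slides.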 To be noted: 635 nm fluorescence, higher = more signal.

Calls of active or inactive are those of the source. Unless noted, how the calls were made is not given here.

Regarding `Cc1ccc(S[C@]2(C(=O)NC3CC3)CC(=O)N(C3Cc4ccccc4C3)[C@@H]2c2ccc(CO)cc2)cc1`, the composite z-score was -0.0244 in [1]; -0.75 in [6]; -0.0136 in assay [7]; -0.382 with Torsin-1A (Homo sapiens) [8]; 0.23 with Torsin-1A (Homo sapiens) [9]; -0.766 in assay [10]. Further, the z-score in [2] is -1.6 (inactive); in assay [3] it was -0.401 (inactive); in assay [4], 0.324 (inactive); in [5], -0.906 (inactive).

With `C=CCN1C(=O)[C@]2(O[C@H](CCO)[C@@H]([Si](C)(C)c3ccc(OC)cc3)[C@@H]2C)c2cc(N3CCCCC3=O)ccc21`, the composite z-score in assay [1] turned out to be 0.193; in assay [6] it was 0.802; in [7] it was 0.103; with Torsin-1A (Homo sapiens) [8] it was 1.1; in the assay with Torsin-1A (Homo sapiens) [9] it was 0.364; in assay [10], 2.24. Further, the z-score was -5.37 (inactive) in assay [2], 0.597 (inactive) in assay [3], 3.85 (inactive) in assay [4] and 0.22 (inactive) in [5].

In the case of `O=C(NCC(F)(F)F)[C@@H]1c2ccccc2C(=O)N(C2CCCCC2)[C@H]1c1ccc(CO)cc1`, the composite z-score was -0.107 in assay [1]; 0.0656 in assay [6]; -0.0422 in assay [7]; 0.252 with Torsin-1A (Homo sapiens) [8]; -0.287 with Torsin-1A (Homo sapiens) [9]; -0.376 in assay [10]. Besides, the z-score in assay [2] is -1.51 (inactive); in assay [3] it was 0.795 (inactive); in [4] it was 0.299 (inactive); in [5], -0.258 (inactive).

In the case of `CN1C(=O)[C@]2(Cc3ccccc3)N=C(c3ccc(OCCCO)cc3)O[C@@H]2c2ccccc21`, the composite z-score in assay [1] was 0.928; in assay [6], 0.0004; in assay [7], 0.112; in the assay with Torsin-1A (Homo sapiens) [8], 0.428; with Torsin-1A (Homo sapiens) [9], 0.628; in [10] it was 1.15. The z-score in [2] is -4.61 (inactive); in [3], -1 (inactive); in assay [4] it was 0.456 (inactive); in [5] it was -1.12 (inactive).

`O=C1OCCC/C=C\[C@H]2OC34C=CCN(CCN5CCOCC5)C(=O)[C@H]3N(CCCO)C(=O)[C@@H]4C12` (stereo not given in full): the composite z-score in assay [1] was -0.196; in assay [6], -0.388; in assay [7] it was -0.292; in the assay with Torsin-1A (Homo sapiens) [8] it was -0.222; with Torsin-1A (Homo sapiens) [9], 1.01; in [10] it was -0.165. In addition, the z-score in assay [2] is 0.732 (inactive); in assay [3], 1.46 (inactive); in [4] it was -0.484 (inactive); in assay [5] it was -0.947 (inactive).

For the molecule `COc1ccc(C(O)C2C=CC3C(=O)N(C)C(=O)C3N2N2CCCCC2)c2ccccc12` (stereo not given), the composite z-score was 0.533 in assay [1]; 1.25 in assay [6]; 0.111 in assay [7]; 0.466 with Torsin-1A (Homo sapiens) [8]; 0.66 with Torsin-1A (Homo sapiens) [9]; -0.474 in [10]. Besides, the z-score in assay [2] was 0.221 (inactive); in assay [3], 0.28 (inactive); in assay [4], 1.39 (inactive); in [5], 0.426 (inactive).

For the molecule `C=CC[C@]1(C(=O)NCCCOC)N=C(c2ccc(OCCCO)cc2)O[C@H]1c1ccccc1N=[N+]=[N-]`, the composite z-score in [1] was 0.485; in [6], 1.39; in assay [7], 0.611; with Torsin-1A (Homo sapiens) [8] it was 0.0108; in the assay with Torsin-1A (Homo sapiens) [9] it was 0.878; in assay [10], -0.477. Besides, the z-score in [2] was -2.57 (inactive); in assay [3], -0.742 (inactive); in assay [4] it was 2.14 (inactive); in assay [5] it was -1.5 (inactive).

For `C=CC[C@]12N=C(c3ccc(OCCCO)cc3)O[C@H]1c1ccccc1N(Cc1ccccc1)C2=O`, the composite z-score in assay [1] is 0.373; in assay [6] it was -0.255; in assay [7], 0.153; in the assay with Torsin-1A (Homo sapiens) [8], 0.35; in the assay with Torsin-1A (Homo sapiens) [9] it was 1.04; in assay [10], 0.351. Moreover, the z-score is -3.92 (inactive) in [2], 0.71 (inactive) in assay [3], -0.389 (inactive) in assay [4] and -1.64 (inactive) in assay [5].

In the case of `COC(=O)[C@@]1(Cc2ccccc2)[C@H]2c3cc(C(=O)N4CCCC4)n(Cc4nc5ccccc5[nH]4)c3C[C@H]2CN1C(=O)c1ccccc1`, the composite z-score in assay [1] is 0.0972; in assay [6], 1.51; in [7], 0.427; with Torsin-1A (Homo sapiens) [8], 0.746; with Torsin-1A (Homo sapiens) [9] it was 1.24; in [10], -0.105. The z-score in assay [2] was -2.97 (inactive); in assay [3] it was -0.509 (inactive); in assay [4] it was 0.773 (inactive); in assay [5], 1.46 (inactive).

On to `C=CCN1C(=O)[C@@]2(O[C@@H](CCO)[C@H]([Si](C)(C)c3ccc(OC)cc3)[C@H]2C)c2cc(NC(=O)c3ccc(OC)cc3)ccc21`, for which the composite z-score in [1] was 0.157; in assay [6] it was 0.15; in assay [7], -0.0221; with Torsin-1A (Homo sapiens) [8], 0.214; with Torsin-1A (Homo sapiens) [9], 0.373; in [10] it was 1.64. Further, the z-score was -6.5 (inactive) in [2], -0.39 (inactive) in assay [3], 10.6 (active) in [4] and -1.6 (inactive) in assay [5].

`COCCOC(=O)N1C(=O)[C@@]2(c3cc(C#CC4=CCCCC4)ccc31)[C@H](c1ccc(O)cc1)N1[C@H](c3ccccc3)[C@H](c3ccccc3)OC(=O)[C@H]1[C@@H]2C(N)=O`: the composite z-score is 0.824 in [1]; 0.17 in assay [6]; -0.598 in [7]; 0.0873 in the assay with Torsin-1A (Homo sapiens) [8]; 0.522 with Torsin-1A (Homo sapiens) [9]; 2.07 in assay [10]. Further, the z-score in [2] is -1.83 (inactive); in assay [3] it was -0.591 (inactive); in assay [4], 0.0695 (inactive); in assay [5] it was 0.124 (inactive).

Take `COc1ccc(CCN2C(=O)[C@@]3(Cc4ccccc42)c2ccccc2C(=O)N(Cc2ccccc2C(F)(F)F)[C@H]3c2ccc(CO)cc2)cc1`: the composite z-score is 0.268 in [1]; -0.228 in [6]; -0.208 in [7]; 0.208 in the assay with Torsin-1A (Homo sapiens) [8]; 0.087 with Torsin-1A (Homo sapiens) [9]; 1.9 in assay [10]. Further, the z-score in assay [2] was -4.12 (inactive); in assay [3], -1.41 (inactive); in assay [4] it was -0.554 (inactive); in [5] it was -0.361 (inactive).

Take `COCCOC(=O)N1C(=O)[C@@]2(c3cc(C#CCNC(N)=O)ccc31)[C@H](C(=O)NC[C@H](O)c1ccccc1)[C@H]1C(=O)O[C@H](c3ccccc3)[C@H](c3ccccc3)N1[C@@H]2c1ccccc1OCCO`: the composite z-score in assay [1] is 0.8; in assay [6], -0.198; in [7], 0.801; with Torsin-1A (Homo sapiens) [8] it was 0.403; with Torsin-1A (Homo sapiens) [9], 0.593; in assay [10], 1.08. For the same molecule, the z-score in [2] is -0.417 (inactive); in assay [3] it was -0.0351 (inactive); in [4], -0.199 (inactive); in assay [5], -0.972 (inactive).

Turning to `COc1ccc([Si](C)(C)[C@H]2[C@H](CCO)O[C@@]3(C(=O)N(Cc4ccc(N5C(=O)COc6ccccc65)cc4)c4ccccc43)[C@@H]2C)cc1`, the composite z-score in assay [1] is -0.516; in assay [6], -0.314; in [7] it was -0.128; in the assay with Torsin-1A (Homo sapiens) [8], -1.06; with Torsin-1A (Homo sapiens) [9], -0.89; in [10] it was -0.15. In addition, the z-score in [2] is -6.62 (inactive); in [3] it was -1.32 (inactive); in assay [4] it was -0.766 (inactive); in [5], -0.706 (inactive).
